Measurements from PubChem BioAssay (NCATS).
Several values for one entry are separate records, joined by “and”; a condition that tells them apart may be missing. Equal values may be shown once. Unmarked numbers belong to inactive results. Calls follow the shape of the dose curve; as a rule, active = well fitted activation curve with a large enough effect; inconclusive = small, poorly fitted or top-dose-only effect; inactive = flat fitted curve, though single readings scatter.

molecular target: Peroxisome proliferator-activated receptor alpha (Homo sapiens) (UniProt Q07869); test: qHTS assay for small molecule agonists of the peroxisome proliferator-activated receptor alpha (PPARalpha) signaling pathway (AID 651778); conditions: PathHunter PPARalpha complementation, chemiluminescence, 6 h; max response: stronger effect = higher value; also: % of control where 0% means no effect
Sequence (Q07869 whole entry, looked up, the tested form may be a part): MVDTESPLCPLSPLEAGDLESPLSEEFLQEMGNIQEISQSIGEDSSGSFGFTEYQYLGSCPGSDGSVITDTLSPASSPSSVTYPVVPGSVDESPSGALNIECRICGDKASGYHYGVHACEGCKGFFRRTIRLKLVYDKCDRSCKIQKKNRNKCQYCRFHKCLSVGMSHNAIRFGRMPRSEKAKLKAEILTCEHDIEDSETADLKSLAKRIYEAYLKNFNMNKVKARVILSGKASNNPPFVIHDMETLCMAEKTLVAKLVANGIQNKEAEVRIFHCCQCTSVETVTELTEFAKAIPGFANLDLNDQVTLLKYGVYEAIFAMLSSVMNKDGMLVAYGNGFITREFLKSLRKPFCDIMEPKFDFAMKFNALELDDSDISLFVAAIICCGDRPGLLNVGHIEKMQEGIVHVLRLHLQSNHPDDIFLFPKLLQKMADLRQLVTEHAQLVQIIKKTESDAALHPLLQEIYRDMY
In short: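 Enzyme-fragment complementation assay in which ligand-bound PPARalpha translocates and forms an active enzyme that generates chemiluminescence. Cells were plated overnight, exposed to compound for 6 hr at 37 C, and then given detection reagent for 60 min at room temperature.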

Structure (SMILES) | max response
CC#C[C@]1(O)CC[C@H]2[C@@H]3CCC4=CC(=O)CCC4=C3[C@@H](c3ccc(N(C)C)cc3)C[C@@]21C | -3.32%
O=C(c1ccc(OCCN2CCCCC2)cc1)c1c(-c2ccc(O)cc2)sc2cc(O)ccc12 | -6.34%
Clc1ccc(C(c2ccccc2Cl)C(Cl)Cl)cc1 (centres undefined) | 18.7%
Cn1c(=O)c2c(ncn2C)n(C)c1=O | -7.69% and -2.94%
CC(C)NCC(O)c1ccc(O)c(O)c1 (centres undefined) | -1.03% and -0.0809%
O=C(Nc1ccc([N+](=O)[O-])cc1Cl)c1cc(Cl)ccc1O | -1.62%
Cc1cn([C@H]2C[C@H](N=[N+]=[N-])[C@@H](CO)O2)c(=O)[nH]c1=O | 0.0124% and -0.27%
Nc1ccn([C@H]2CC[C@@H](CO)O2)c(=O)n1 | -1.99% and 0.814%
CC(C)Cc1ccc(C(C)C(=O)O)cc1 (centres undefined) | -0.128%
O=c1[nH]cc(F)c(=O)[nH]1 | -2.48%
Nc1c2c(nc3ccccc13)CCCC2 | -6.35%
C[C@](N)(Cc1ccc(O)c(O)c1)C(=O)O | -1.06%
CN(Cc1cnc2nc(N)nc(N)c2n1)c1ccc(C(=O)N[C@@H](CCC(=O)O)C(=O)O)cc1 | -3.74%
COc1cc2c(c(OC)c1OC)-c1ccc(OC)c(=O)cc1[C@@H](NC(C)=O)CC2 | -2.35% and 0.0679% and 8.6%
